High-throughput results as filed in PubChem.
Sampled rows, rich in hits. Any-hit rate of the full collection: about 21%.
CHX counter: counter-screen hit for Shiga toxin inhibitors, cycloheximide. hit rate 12% among 300,000. AID 2314. cell reporter, cycloheximide protein synthesis inhibition counterscreen. max response, %; in the data active = max response mostly above about 13%, no sharp cut-off; inactive = mostly below about 14%; note: read at 38.3 µM for the half of the compounds with a filed dose
Pf growth 96h: P. falciparum growth inhibition at 96 hour, primary screen for plastid delayed-death inhibitors; hit rate 6.9% among 320,000; P. falciparum luciferase reporter growth, 96 h; Potency, µM (top dose mostly 28.7 µM), actives largely listed as inhibitors
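Two parasite generations (96 h, 37 C, 5% CO2) of compound exposure in infected erythrocytes (0.05% parasitemia, 2% hematocrit). Luciferase-reporter P. falciparum; decreased luminescence indicates inhibited growth, aimed at apicoplast-acting delayed death.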
Pf growth 48h: P. falciparum growth inhibition at 48 hours (one generation); P. falciparum luciferase growth in erythrocytes, 48 h; Potency, µM (titrated, usually from 28.7 µM), hits mostly inhibitors; hit rate 5.9% among 310,000
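Cell-based growth assay: transgenic P. falciparum expressing firefly luciferase, cultured in red cells within RPMI 1640 containing 0.5% w/v Albumax, 24 mM bicarbonate and gentamycin. A drop in luciferase activity indicates inhibition.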
Sm TGR block: S. mansoni TGR enzyme inhibition; Q962Y6; purified TGR, DTNB reduction, TNB absorbance 405 nm; Potency, µM (titrated, usually from 114 µM), hits mostly inhibitors; hit rate 3% among 360,000; AID 485364; note: nearly all actives have a fitted effect of over 60% in size
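First, TGR (20 nM dispensed) and NADPH were mixed with compound. Second, a 15 min room-temperature incubation followed. Third, further NADPH and then DTNB were added to start the reaction. Finally, TNB absorbance was monitored kinetically.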
Shiga toxin inh: inhibitors of Shiga toxin in Vero cells | AID 2315 | hit rate 9.2% among 290,000 | inhibition, % at 38.7 µM | Vero cells, Shiga toxin protein synthesis inhibition reporter; in the data active = inhibition mostly above about 28%, no sharp cut-off; inactive = mostly below about 43%
NS1 inh: influenza NS1 inhibition | Potency, µM (top dose mostly 46.1 µM) | hit rate 0.4% among 270,000 | AID 2326; calls by dose curve; note: actives are rising curves; nearly all actives have a fitted effect of over 50% in size
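Compounds were scored for reversing the slow growth caused by influenza A NS1 in S. cerevisiae, measured by optical density at 600 nm. Assay medium contained 2% galactose at pH 6.0; NS1-free yeast of the same strain were the positive control.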
Numbers stand for hits; – = inactive; ? = inconclusive; · = no result given; + = active, no number; [ ] = remark or other dose. Unless noted, calls come from the whole dose curve; as a rule, active = well fitted curve in the direction sought with a large enough effect; inconclusive = small, poorly fitted or top-dose-only effect, or another doubt; inactive = no such curve, though single readings can be large; an effect the other way counts as inactive or inconclusive.

SMILES	CHX counter	Pf growth 96h	Pf growth 48h	Sm TGR block	Shiga toxin inh	NS1 inh
NC(=S)Nc1cccc(Cl)c1	–	–	–	–	–	–
CCCNC(=S)N1CCN(C(c2ccccc2)c2ccccc2)CC1	–	?	?	–	–	–
Cc1cccc(NCc2ccc(O)c3ncccc23)c1	–	?	–	0.1µM	–	–
Nc1c(C(=O)Nc2cccc(C(F)(F)F)c2)c2ccccn2c1C(=O)c1ccccc1	·	·	·	–	·	·
CCOc1ccc(CCN2C(=O)C(=O)N([C@H](CCCN(C)Cc3ccccc3)CNCc3ccccc3)C[C@@H]2C(C)C)cc1	–	3.7µM	9.3µM	–	–	–
CC1CCCN(CC(O)COc2ccc(-c3ccccc3)cc2)C1 (centres undefined)	–	–	?	–	–	–
Cc1nn(-c2ccc(N3CCCCC3)nn2)c(C)c1CCC(=O)Nc1ccccc1F	22	–	–	?	63	–
Cc1ccc(SC[C@H](CC(C)C)N2CCN(C)CCC2=O)cc1	38.1	–	–	–	83.8	–
Cc1nnc(SC(=O)N2c3ccccc3Sc3ccccc32)s1	–	·	10µM	–	–	–
COc1ccc(S(=O)(=O)N2CCOCC2)cc1NC(=O)c1c(-c2ccccc2)noc1C	·	10.4µM	?	–	·	·
COc1ccc(CNC(=O)CN(Cc2ccccc2)C(=O)CCC(=O)Nc2nccs2)cc1	–	–	–	–	–	–
O=C(CC1C(=O)NCCN1Cc1ccc(Cl)c(F)c1)NCC1CCOCC1 (centres undefined)	–	–	–	40µM	–	–
Cc1ccc(S(=O)(=O)N(C)C)cc1NC(=O)c1cc(-c2ccco2)nc2ccccc12	–	–	–	?	–	–
COc1ccc(CNC(=O)Cc2c(C)c3ccc(O)cc3oc2=O)cc1	·	·	·	–	·	·
CC(=O)N[C@@H](Cc1c[nH]c2ccccc12)C(=O)NC1CCCc2ccccc21 (some centres undefined)	–	–	?	–	–	–
C=CCn1c(NCc2ccc3c(c2)OCO3)nc2ccccc21	33.0	?	?	–	+	–
CC(NC(=O)C1CCN(c2nnc(N3CCCC3=O)s2)CC1)c1ccccc1 (centres undefined)	–	–	?	–	–	–
Cc1nc2ccccn2c1-c1csc(Nc2cccc(O)c2)n1	–	–	–	–	–	–
COc1ccc(-c2nc3c(C#N)c[nH]n3c2NC2CCCC2)c(OC)c1	·	·	·	–	·	·
CCCN1CCN(C(=O)c2ccc(-c3ccc([N+](=O)[O-])cc3)o2)CC1	·	–	?	?	·	·
Cc1ccc(NC(=O)Nc2ccc(F)cc2)cc1Cl	32	?	?	–	78	–
CC(NS(=O)(=O)c1ccc(F)cc1)C(=O)Nc1ccc2c(c1)OCCO2 (centres undefined)	11	–	–	–	–	–
CCC1=Nc2cc(C(=O)NCCc3ccc(OC)c(OC)c3)ccc2Sc2ccccc21	·	·	·	–	·	·
CCOC(=O)N1CCN(C(=O)COC(=O)c2ccc([N+](=O)[O-])cc2Cl)CC1	·	–	–	–	·	·
O=C(CNC(=O)c1ccccc1Cl)Nc1ccncc1	·	–	–	–	·	·
SMILES	CHX counter	Pf growth 96h	Pf growth 48h	Sm TGR block	Shiga toxin inh	NS1 inh
CCCc1cc(C(=O)NCC(C)C)no1	33	–	·	–	117	–
Cc1c(C(=O)N(Cc2ccc(Cl)cc2)C2CCS(=O)(=O)C2)oc2ccccc12 (centres undefined)	–	–	13.1µM	–	–	–
COc1ccc(C)cc1-n1c(SCC(=O)NCc2ccco2)nc2c([nH]c3ccccc32)c1=O	·	·	·	–	·	·
Cn1ncc([N+](=O)[O-])c1C(=O)NC1CCCCC1	–	–	–	–	–	–
C/C(=N\NC(=O)C(N)=O)c1ccc(NC(=O)c2cccs2)cc1	33	–	–	·	69	–
CC(=O)Nc1c(C)nn(-c2ccccc2)c1N1CCC(C(=O)NCc2ccc(Cl)cc2)CC1	·	·	·	–	·	·
C=CCC(CC(O)COCCC)C(=O)NNC(=S)Nc1ccccc1 (centres undefined)	36	?	–	–	71	–
CC1CCCC(NC(=O)CN2CCN(S(=O)(=O)c3ccc(Br)s3)CC2)C1C (centres undefined)	·	?	?	–	·	·
Cc1ccc(C(=O)Nc2ccc(S(=O)(=O)N3CCCC3)cc2)s1	14	13µM	?	–	–	·
Cc1cc2c(ncn2C(C)C)c(N)c1C	–	–	–	–	–	–
Fc1c(F)c(F)c(/C=N/NC(=S)Nc2cccnc2)c(F)c1F	–	?	?	–	–	–
c1coc(-c2nnc(-c3ccc4c(c3)OCO4)o2)c1	21.7	–	·	–[11.4 µM]	51.7	–
Cc1ccc2cc(N)ccc2n1	–	–	–	·	–	–
COc1cc2[nH]c(=O)n(Cc3ccccc3Cl)c(=O)c2cc1OC	–	4.7µM	–	–	–	–
COc1ccc(CNCC(O)(c2ccccc2)c2ccc(F)cc2)cc1 (centres undefined)	–	?	5.2µM	–	–	–
CCOc1ccccc1NC(=O)c1cc(C(=O)c2cc(OC)ccc2O)coc1=N	–	2.3µM	4.7µM	–	–	–
O=C(NNc1cccc(Cl)n1)c1ccc(Cl)cc1Cl	24.0	–	–	–	–	–
Cc1ccc(S(=O)(=O)C(CNC(=O)c2c(F)cccc2F)c2ccco2)cc1 (centres undefined)	·	·	·	–	·	·
COc1cc(Br)c(-c2sc(Nc3ccccc3)n[n+]2-c2ccc(F)cc2)cc1OC	–	3.7µM	1.85µM	–	–	–
O=C1c2ccccc2CN1CCSC(=S)N1CCOCC1	74	–	?	–	81	–
CCOC(=O)C1(Cc2cccc(OC)c2)CCN(Cc2cnc(N)nc2)CC1	–	?	–	–	–	–
O=C(CN1CCCCC1)N/N=C/c1cccc(Cl)c1	–	–	–	–	–	–
CSc1cccc(NC(=O)c2cccc3cccnc23)c1	34.0	–	–	–	98.2	–
COc1ccc(S(=O)(=O)N2CCN(C3Cc4ccccc4C3)CC2)cc1	–	10.4µM	–	–	–	–
COc1cccc(-n2c(O)c(C=NCc3ccc4c(c3)OCO4)c(=O)[nH]c2=O)c1	–	–	–	–	–	–
SMILES	CHX counter	Pf growth 96h	Pf growth 48h	Sm TGR block	Shiga toxin inh	NS1 inh
O=C(/C=C/c1cccc(F)c1)N1CCN(c2ncccn2)CC1	–	–	–	–	–	·
Cc1ccc(S(=O)(=O)N2CCN(C(=O)COC(=O)c3ccc(Br)o3)CC2)c(C)c1	·	–	?	–	·	·
CN1CCN(C(=O)c2ccccc2NC(=O)c2ccccc2Br)CC1	–	–	–	–	–	–
Cc1nn(C)c(C(=O)N/N=C/c2ccc(Br)cc2)c1Cl	–	–	–	–	–	–
COC(=O)c1ccc(Cl)c(NC(=O)C2CCN(S(=O)(=O)Cc3ccccc3)CC2)c1	·	·	·	–	·	·
CC1(C)CC(=O)C(C=NCCc2ccccn2)=C(O)C1	–	·	–	–	–	–
N#C/C(=C\c1cccc(Cl)c1)c1n[nH]c(Cn2cncn2)n1	–	–	–	–	–	–
CC(=O)NCCCC(=O)NNC1CC(=O)N(c2cccc(Cl)c2)C1=O (centres undefined)	–	–	–	11µM	–	–
COc1ccc(OC)c(S(=O)(=O)N(C)CC(=O)Nc2cc(Cl)ccc2OC)c1	–	7.38µM	9.28µM	–	–	–
